# Measured values: the OligoGym collection
# Target: FAM151A
# Assay: pooled miR-30 sensor sort-seq; sequence = guide strand
# Settings: shRNA
# Further: reference of the scale not given here.
row,Sequence,sensor-assay potency score (higher = more potent)
1,AAAGATGTCATAGTAGACTTGG,0.264
2,TAGCATATCTGTGAGCAGCTGT,0.652
3,TTTGCCTTCCTCTGTCAGCTGC,0.237
4,TACATTGACGTCAGCCTCCAGG,-0.38
5,TTGTGCTCCACTGTGACGGTGG,0.185
6,TAAGATGTCAGCGTTGATCCAT,0.0658

# Target: FAM151B
# Assay: as above
# Settings: shRNA
row,Sequence,sensor-assay potency score (higher = more potent)
1,TTAGCTGCATGATACCAGGTGA,-0.378
2,TATGAAACCAAAACACAGGAAA,-1.05
3,TTTGCATCTATTACTTTGCTAT,-0.561
4,TCTTCTGCTGTAATCTGGCTAT,-0.597
5,TAGAGTATTATCACTGTTTGTT,0.198
6,TATTTTCACTCCAAGATCCTGG,-0.051
7,TAATGTAAAGTAAATCTTCAAC,-0.985
8,TTTGATTTCTTTAACAGCCAAA,-1.02
9,TATTGCTTTTCATAACTTCAGT,-0.677
10,TTTTCCAGTCCAAATAGTCAGG,-1.41
11,TTGAAATCCAGCTTGATGCCTT,0.157
12,TACAACTGCCAGACTTTTGAAA,-0.597

# Target: FAM154A
# Assay: as above
# Settings: shRNA
row,Sequence,sensor-assay potency score (higher = more potent)
1,TTTTATGGGGTAATCGTCCTGG,0.26
2,TTAATCTGAAGTGCAGGTCGGC,-0.481
3,TTGTCCAACAAATAATTCTCAG,-0.941
4,TTGTTTTTTGTCATTTTAGGGA,-0.361
5,TAATCTGAAGTGCAGGTCGGCA,-1.32
6,TAGTTCTCGGTATATTCGGAGA,-1.23
7,AAGCTTGGTACTTATCTCGAAA,-0.971
8,TTGGCTTGAAGGACTCTCTGGG,0.798
9,TTATCTCGAAACTCAGTGGTGT,0.244
10,TTTGTATATCCTGTGACCCAAA,-1.34
11,TTAGTCACATCCTCCAAGGGGA,0.0144
12,TTGTAGTCATCCTTGGTGGTGG,0.0888

# Target: FAM162A
# Assay: as above
# Settings: shRNA
row,Sequence,sensor-assay potency score (higher = more potent)
1,TTAAAGTCTCGTGTCTTTGGGC,0.109
2,TAAAACAGCTTCCTGCTGCCAG,-0.369
3,ATAGCTGATCTTCACTCGCATC,-1.3
4,TTTTTGAAGCGACCTGACCATA,-1.33
5,TTCACTCGCATCTTGTTCTTTG,-0.205
6,TTCTACAGCAGAAATACGGAAA,-0.939
7,TCACATAACCTAAAACAGCTTC,-0.389
8,TTAGAGATGAGGAAACATCTCT,0.0745
9,TCATCTTCCTTTTTGAAGCGAC,-0.679
10,TAACCATGAAGATGCATCCTAC,-0.864
